Screening results: PubChem BioAssay, National Center for Advancing Translational Sciences (NCATS)
ELG1 genotoxic: induces genotoxicity in HEK293T cells with luciferase-tagged ELG1. 330,000 tested, 1.3% active. AID 504466. Potency, µM (top dose mostly 46 µM), for inactives: at the top dose activity change, positive = activation, usual class: activators. HEK293T ELG1-luciferase reporter, luminescence, 16 h; further: % of control where 0% means no effect; nearly all actives have a fitted effect of over 60% in size
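Luminescence read-out: rising ELG1-luciferase signal, reflecting elevated ELG1 protein under genetic stress, flags genotoxic compounds. Cells were treated for 16 hr at 37 °C before ONE-Glo detection.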
Rab9 prom act: Rab9 promoter activation; 320,000 tested, 2.8% active; Huh7 Rab9 promoter-luciferase reporter, luminescence, 24 h; Potency, µM (series often up to 9.22 µM), inactives show top-dose activation, negative = inhibition, hits mostly activators; further: % of control where 0% means no effect; nearly all actives have a fitted effect of over 60% in size
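Cell-based reporter: Huh7 stable for Rab9 promoter-driven luciferase, plated in reduced-serum medium with 10% FBS at 1500 cells/well, compound-treated 24 h at 37 °C, luminescence read after 10 min reagent.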
ELG1 repair inh: ELG1-dependent DNA repair inhibition; HEK293T ELG1-luciferase reporter, luminescence, 16 h; DNA damage induced by 5-fluorouridine; Potency, µM (highest dose often 46.1 µM), without a hit: top-dose activity change, negative = inhibition, usual class: inhibitors; 330,000 tested, 2.3% active; further: on the % scale 0 is the no-effect control and ±100 the full control effect; nearly all actives have a fitted effect of over 55% in size
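HEK293T cells expressing luciferase-tagged ELG1 (2,000/well) received 5-Fluorouridine plus compound or DMSO for 16 hr at 37 °C. Luciferase was read by ONE-Glo luminescence after 30 min at room temperature.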
SMN2 splice up: SMN2 splice variant enhancement | HEK293 SMN2-luciferase splicing reporter, luminescence, 30-36 h | Potency, µM (doses to about 46.1 µM), without a hit: at the top dose activity change, positive = activation, usual class: activators | 210,000 tested, 2.8% active; further: % of control where 0% means no effect; nearly all actives have a fitted effect of over 55% in size
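qHTS luciferase splicing reporter: luminescence rises when SMN2 exon 7 is included in transfected HEK293 cells. Compound exposure lasted 30-36 h at 37C, with 4.5 mM final sodium butyrate as control, followed by a ONE-Glo read.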
FLuc counter: inhibits or activates purified firefly luciferase, miR-21 counter-screen; purified FLuc, Km substrates, luminescence inhibition; Potency, µM (highest dose often 57.5 µM), inactives show at the top dose activity change, negative = inhibition, usual class: inhibitors; 360,000 tested, 6.9% active; P08659; AID 588342;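 further: plate controls were vehicle for no effect and reference inhibitor for full effect; nearly all actives have a fitted effect of over 55% in size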
Target sequence (P08659 whole entry, looked up): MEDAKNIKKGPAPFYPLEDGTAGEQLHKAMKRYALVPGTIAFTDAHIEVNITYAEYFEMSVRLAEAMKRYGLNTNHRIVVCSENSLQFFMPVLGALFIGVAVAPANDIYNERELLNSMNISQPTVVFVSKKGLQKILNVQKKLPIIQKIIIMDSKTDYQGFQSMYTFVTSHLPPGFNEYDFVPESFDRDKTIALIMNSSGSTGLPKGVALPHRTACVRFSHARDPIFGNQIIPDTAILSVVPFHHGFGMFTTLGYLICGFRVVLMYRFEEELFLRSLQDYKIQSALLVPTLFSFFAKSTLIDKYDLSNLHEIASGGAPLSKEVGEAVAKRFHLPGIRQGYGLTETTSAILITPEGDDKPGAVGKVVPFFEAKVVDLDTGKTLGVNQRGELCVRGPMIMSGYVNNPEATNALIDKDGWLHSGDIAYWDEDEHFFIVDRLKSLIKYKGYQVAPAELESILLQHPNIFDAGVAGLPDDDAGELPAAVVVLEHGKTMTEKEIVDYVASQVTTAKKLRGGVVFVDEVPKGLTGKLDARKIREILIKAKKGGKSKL
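Biochemical qHTS of compounds, final roughly 60 µM downward over six points, against 10 nM purified firefly luciferase using Km concentrations of substrates (10 uM D-luciferin, 10 uM ATP) in Tris acetate pH 7.5 buffer; luminescence output.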
NPC1 promoter act: NPC1 promoter activation; Huh7 NPC1 promoter luciferase reporter, 24 h; Potency, µM (doses to about 9.22 µM), for inactives: at the top dose activation, usual class: activators; 320,000 tested, 2.4% active; AID 485313; further: % of control where 0% means no effect; nearly all actives have a fitted effect of over 60% in size
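Luminescence from an NPC1 promoter-driven luciferase reporter in stably transfected Huh7 cells was measured after 24 h compound treatment at 37 °C, followed by 10 min ambient incubation with luciferase detection reagent.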
* = called active by the depositor; ? = inconclusive; · = no result shown; [ ] = remark or other dose. Rows were chosen to be rich in hits. Some 9.2% of all compounds tested hit in one or more screens of this group. The call rests on the fitted dose curve; in most records, active means well fitted curve in the direction sought with a large enough effect; inconclusive means small, poorly fitted or top-dose-only effect, or another doubt; inactive means no such curve, though single readings can be large; an effect the other way counts as inactive or inconclusive. Potency means the concentration at half of the fitted maximal effect.

SMILES	ELG1 genotoxic	Rab9 prom act	ELG1 repair inh	SMN2 splice up	FLuc counter	NPC1 promoter act
CC(=O)OC1CC2C(C)(C)C(O)CCC2(C)C2CC[C@]3(C)C(=CC(=O)OC3c3ccoc3)C12C (stereo partly specified)	·	·	·	-9%	·	·
Cc1ccc(CNC(=O)Nc2ccccc2)c(C)c1	18µM*	3.2µM*	?	·	2.7µM*	2.5µM*
Cc1ccc(C(=O)Nc2ccc(N3CCN(C)CC3)cc2)c(Cl)c1	?	3.5µM*	?	·	24µM*	3.5µM*
O=[N+]([O-])c1ccc(-c2nc(C(Cl)Cl)c3ccccc3n2)cc1	8%	-55%	5.2µM*	·	3%	-37%
COCCCn1cnc2oc3nc4ccccc4nc3c2c1=O	2.1µM*	0.63µM*	?	10µM*	7.6µM*	1.6µM*
C/C(=C(/CCO)SSC[C@@H]1CCCO1)N(C=O)Cc1cnc(C)nc1N	·	·	·	2%[20.6 µM]	·	·
COc1ccccc1C1=NC(c2ccc(F)cc2)N=C1C (stereo unspecified)	14%	?	-6%	23%	?	20%
COc1cccc(N2CC(C(=O)Nc3nnc(SCC(=O)Nc4ccc(NC(C)=O)cc4)s3)CC2=O)c1 (stereo unspecified)	2%	-1%	1%	·	-16%	0%
COc1ccc(Cl)cc1CN1CCN(c2nc(C)cc(C)c2C#N)CC1	-15%	-10%	-10%	-38%	-2%	-2%
CC(=O)Cn1cnc2c(sc3nc(C)cc(C)c32)c1=O	?	24%	?	·	15µM*	27%
CC(=O)Nc1ccc(SCC(=O)Nc2ccc3c(c2)OCCO3)cc1	8%	·	?	·	·	·
CC(=O)Nc1ccc2nc(-c3ccc(Br)o3)[nH]c2c1	?	3.5µM*	?	?	3.8µM*	?
O=C(NCCc1csc(-c2cccnc2)n1)c1cccs1	-4%	2%	?	-1%	?	0%
Cc1ccc2oc(C(=O)Nc3cccc(Cl)c3)cc(=O)c2c1	·	·	·	3%	-4%	·
O=C(NCSc1ccccc1)c1ccccc1	?	1.4µM*	?	·	11µM*	2.5µM*
Cc1cc(OCCn2cncn2)ccc1[N+](=O)[O-]	2%	0%	5%	·	-7%	7%
COc1ccc(C(=O)Nc2ccccc2C(=O)N/N=C/c2cccc3ccccc23)cc1	-9%	?	?	-60%	0.085µM*	?
O=C(c1ccc(N2CCCC2=O)cc1)N1CCN(c2ccccc2)CC1	0%	0%	6%	-5%	-2%	-5%
CC1=NN(c2cccc(C(=O)O)c2)C(=O)/C1=C\C=C\c1ccco1	?	13%	?	30%	2.7µM*	10%
COc1ccc(C(=O)c2c[nH]c3ccccc23)cc1	·	·	·	?	3.4µM*	·
Cc1cc(/C=C2\SC(=S)NC2=O)c(C)n1-c1ccccc1	?	0.63µM*	?	·	0.54µM*	1µM*
O=C(/C=C/c1ccc(Br)o1)Nc1nccs1	?	2.8µM*	?	13µM*	?	3.2µM*
Cn1cccc1/C=N/NC(=O)c1cc(-c2cccs2)nc2ccccc12	-5%	-9%	?	0%	13µM*	-16%
COc1ccc(-c2cc(C(=O)N3CCN(c4ccccc4O)CC3)c3ccccc3n2)cc1OC	-19%	-2%	9.2µM*	·	9.5µM*	21%
COc1ccc(CCNC(=O)NC23CC4CC(CC(C4)C2)C3)cc1	9%	20%	13%	-18%	?	19%
SMILES	ELG1 genotoxic	Rab9 prom act	ELG1 repair inh	SMN2 splice up	FLuc counter	NPC1 promoter act
COc1ccc(-n2nc3cc(C)c(NC(C)=O)cc3n2)cc1	?	0.32µM*	?	1.6µM*	0.6µM*	0.32µM*
Nc1nonc1-c1nc2ccccc2n1Cc1ccc(Br)cc1	·	·	·	8%	-1%	·
O=C(c1cnn2c(C(F)(F)F)cc(-c3cccs3)nc12)N1CCN(Cc2ccccc2)CC1	-14%	-2%	6.5µM*	-15%	3%	-2%
COc1ccc(OCc2cc(C(=O)N3CCCC(OC)C3)no2)c2ccccc12 (stereo unspecified)	?	?	?	·	27µM*	?
CC(C)(C)C(=O)Nc1ccc(N2CCN(c3ccc(C(F)(F)F)cn3)CC2)nc1	2%	-17%	9.2µM*	·	0%	0%
Cc1ccc(Cl)cc1N1CCN(C(=O)c2cn(C)c3ccc(S(=O)(=O)N4CCCCC4)cc3c2=O)CC1	·	·	·	-1%	-8%	·
Cc1c(Cl)cccc1NC(=O)COC(=O)c1c2c(nc3ccccc13)CCN(Cc1ccccc1)C2	-7%	-2%	13µM*	·	-16%	-9%
COc1ccc(OCc2cc(C(=O)N3CCCC(O)C3)no2)c2ccccc12 (stereo unspecified)	?	?	?	·	12µM*	?
COCCn1c(=O)[nH]c2cc(C(=O)Nc3nnc(C)s3)ccc21	?	?	?	·	13µM*	27%
COc1ccc(S(=O)(=O)N2CCCCCC2)cc1NC(=O)CN(C)Cc1ccc2c(c1)OCO2	-6%	-6%	21µM*	·	·	-7%
COc1ccc(CNC(=O)Cn2c(=O)oc3cc(S(=O)(=O)N4CCCCCC4)ccc32)cc1	·	·	·	·	-11%	·
CN(C(=O)/C=C/c1cnc2ccccc2c1)C1CCCCC1	-1%	1.1µM*	?	3.2µM*	4.3µM*	1.6µM*
COc1ccc(C2C(=O)c3ccccc3C2=O)cc1OC	-4%	?	?	·	8.5µM*	28%
CC(C)Oc1ccc(CCC(=O)NNC(=O)c2ccccc2C(=O)O)cc1	2%	-2%	?	·	-8%	6%
CS(=O)(=O)Nc1cccc(-c2nc(N3CCOCC3)c3ccccc3n2)c1	·	·	·	-10%	·	·
O=C(CCCN1C(=O)/C(=C/c2ccccc2Cl)SC1=S)NNC(=O)c1ccccc1Cl	-3%	-27%	?	-35%	7.6µM*	-21%
Cc1ccc(-c2ccc(SCC(=O)Nc3cc(C)on3)nn2)cc1	4%	?	?	7%	-21%	10%
CC1=CC2=NC(=O)/C(=C\c3cccn3CCOc3ccccc3)C(=N)N2O1	-4%	1%	?	?	-2%	-3%
CCOC(=O)c1c(-c2ccc(C)s2)csc1NC(=O)c1ccco1	2%	5%	4%	-25%	2%	6%
CCCOc1ccc(C(=O)N2CC3(CC(c4cccc(NC(=O)[C@@H]5CCC(=O)N5)c4)=NO3)C[C@H]2C(=O)NC2(C(N)=O)CC2)cc1 (stereo partly specified)	-1%	-5%	8%	-4%	5%	1%
Cc1nc(NCc2cccnc2)c2c3c(sc2n1)CC(C)CC3 (stereo unspecified)	1%	6%	?	-6%	24µM*	11%
